Measured values published in the supplement of paper PMC11732987, “Enantioselective OTUD7B fragment discovery through chemoproteomics screening and high-throughput optimisation” (Communications Chemistry, 2025).

How the values were obtained:
Assay in all cases: log2 ratio of Biotin-Ahx-Ub-VS probe labelling (fragment/DMSO); higher = less target engagement (more negative = stronger competition), active = hit call of the paper (q ≤ 0.05, log2 ratio ≤ -1)
Conditions in all cases: compound concentration: 200 uM; treatment time: 3 h
USP19 = target: T1, USP19 (UniProt O94966)
T1 sequence (whole entry): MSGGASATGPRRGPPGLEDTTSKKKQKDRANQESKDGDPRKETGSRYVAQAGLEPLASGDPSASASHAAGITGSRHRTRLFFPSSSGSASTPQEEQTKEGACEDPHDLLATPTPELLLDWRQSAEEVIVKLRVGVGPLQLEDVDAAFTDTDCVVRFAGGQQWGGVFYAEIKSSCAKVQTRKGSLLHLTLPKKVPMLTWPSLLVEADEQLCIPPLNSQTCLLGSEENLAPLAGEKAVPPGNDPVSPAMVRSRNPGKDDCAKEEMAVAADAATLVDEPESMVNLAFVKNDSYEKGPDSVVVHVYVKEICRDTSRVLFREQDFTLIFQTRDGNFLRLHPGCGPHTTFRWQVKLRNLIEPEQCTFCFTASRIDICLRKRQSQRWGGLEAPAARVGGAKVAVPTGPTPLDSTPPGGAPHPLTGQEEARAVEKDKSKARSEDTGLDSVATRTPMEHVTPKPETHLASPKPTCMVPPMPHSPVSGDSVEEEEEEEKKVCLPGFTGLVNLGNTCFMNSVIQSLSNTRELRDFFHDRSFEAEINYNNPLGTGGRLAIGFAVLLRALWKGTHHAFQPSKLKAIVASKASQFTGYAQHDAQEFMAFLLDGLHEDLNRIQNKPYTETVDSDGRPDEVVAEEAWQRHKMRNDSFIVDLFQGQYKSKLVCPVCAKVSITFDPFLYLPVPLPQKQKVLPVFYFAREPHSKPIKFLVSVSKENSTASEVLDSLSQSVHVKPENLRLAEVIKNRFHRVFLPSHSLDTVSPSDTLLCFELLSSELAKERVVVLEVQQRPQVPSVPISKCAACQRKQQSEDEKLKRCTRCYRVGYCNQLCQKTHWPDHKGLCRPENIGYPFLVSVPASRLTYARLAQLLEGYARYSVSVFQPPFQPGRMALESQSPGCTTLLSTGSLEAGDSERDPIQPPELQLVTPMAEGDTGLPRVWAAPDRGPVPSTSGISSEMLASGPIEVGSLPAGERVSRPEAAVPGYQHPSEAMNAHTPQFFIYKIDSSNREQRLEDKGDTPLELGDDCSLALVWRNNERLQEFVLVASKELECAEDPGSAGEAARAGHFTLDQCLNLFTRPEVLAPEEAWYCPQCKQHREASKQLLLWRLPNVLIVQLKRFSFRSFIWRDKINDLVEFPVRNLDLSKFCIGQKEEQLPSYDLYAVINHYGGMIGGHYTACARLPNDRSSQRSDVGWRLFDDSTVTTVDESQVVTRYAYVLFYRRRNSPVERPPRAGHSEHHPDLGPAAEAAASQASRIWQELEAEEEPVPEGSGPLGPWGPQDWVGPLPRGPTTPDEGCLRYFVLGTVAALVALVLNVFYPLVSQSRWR
Summary of the method: (§1)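 HEK293T lysate, 495 µg per sample in Tris/CHAPS/IGEPAL buffer with protease inhibitors, was treated in triplicate with fragment at 200 µM or vehicle for 3 h and then with Biotin-Ahx-Ub-VS at 0.5 µM final for 1 h. Labelled DUBs were NeutrAvidin-enriched, digested with LysC and trypsin, and run by diaPASEF LC-MS/MS. Spectronaut label-free quantities were global-median-normalised, and values are average log2 fragment/vehicle ratios by unpaired t-test on proteins with ≥2 unique peptides.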

USP24 = USP24 (UniProt Q9UPU5)
Summary of the method: as §1

USP25 = target: T2, USP25 (UniProt Q9UHP3)
T2 sequence (whole entry): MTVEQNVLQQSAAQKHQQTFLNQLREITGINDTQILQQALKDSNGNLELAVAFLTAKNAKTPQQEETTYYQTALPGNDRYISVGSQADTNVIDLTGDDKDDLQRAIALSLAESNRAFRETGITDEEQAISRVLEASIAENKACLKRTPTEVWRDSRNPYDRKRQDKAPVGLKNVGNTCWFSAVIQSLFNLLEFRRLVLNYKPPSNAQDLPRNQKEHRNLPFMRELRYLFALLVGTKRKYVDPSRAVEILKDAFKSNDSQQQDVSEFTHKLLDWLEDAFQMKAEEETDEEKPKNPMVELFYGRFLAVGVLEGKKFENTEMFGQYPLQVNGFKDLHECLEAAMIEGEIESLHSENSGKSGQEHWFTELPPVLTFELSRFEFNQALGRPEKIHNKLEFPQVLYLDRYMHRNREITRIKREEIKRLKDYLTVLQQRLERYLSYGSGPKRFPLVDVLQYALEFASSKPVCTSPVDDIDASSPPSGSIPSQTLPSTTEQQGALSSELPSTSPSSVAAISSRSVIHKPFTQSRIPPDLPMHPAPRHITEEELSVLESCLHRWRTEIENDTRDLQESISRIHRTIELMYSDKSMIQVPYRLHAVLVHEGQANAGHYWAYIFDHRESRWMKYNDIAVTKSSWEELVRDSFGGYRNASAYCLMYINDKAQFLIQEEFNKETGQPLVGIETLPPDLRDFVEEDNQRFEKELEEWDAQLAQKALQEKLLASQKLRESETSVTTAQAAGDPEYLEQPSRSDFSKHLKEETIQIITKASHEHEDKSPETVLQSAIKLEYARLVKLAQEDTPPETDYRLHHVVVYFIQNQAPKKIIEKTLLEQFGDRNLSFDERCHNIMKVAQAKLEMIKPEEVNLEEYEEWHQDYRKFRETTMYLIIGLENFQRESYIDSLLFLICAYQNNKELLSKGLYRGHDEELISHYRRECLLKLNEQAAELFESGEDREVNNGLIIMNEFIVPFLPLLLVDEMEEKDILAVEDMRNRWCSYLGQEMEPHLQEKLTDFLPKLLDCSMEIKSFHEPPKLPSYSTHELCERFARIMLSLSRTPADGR
Summary of the method: as §1

USP28 = target: T3, USP28 (UniProt Q96RU2)
T3 sequence (whole entry): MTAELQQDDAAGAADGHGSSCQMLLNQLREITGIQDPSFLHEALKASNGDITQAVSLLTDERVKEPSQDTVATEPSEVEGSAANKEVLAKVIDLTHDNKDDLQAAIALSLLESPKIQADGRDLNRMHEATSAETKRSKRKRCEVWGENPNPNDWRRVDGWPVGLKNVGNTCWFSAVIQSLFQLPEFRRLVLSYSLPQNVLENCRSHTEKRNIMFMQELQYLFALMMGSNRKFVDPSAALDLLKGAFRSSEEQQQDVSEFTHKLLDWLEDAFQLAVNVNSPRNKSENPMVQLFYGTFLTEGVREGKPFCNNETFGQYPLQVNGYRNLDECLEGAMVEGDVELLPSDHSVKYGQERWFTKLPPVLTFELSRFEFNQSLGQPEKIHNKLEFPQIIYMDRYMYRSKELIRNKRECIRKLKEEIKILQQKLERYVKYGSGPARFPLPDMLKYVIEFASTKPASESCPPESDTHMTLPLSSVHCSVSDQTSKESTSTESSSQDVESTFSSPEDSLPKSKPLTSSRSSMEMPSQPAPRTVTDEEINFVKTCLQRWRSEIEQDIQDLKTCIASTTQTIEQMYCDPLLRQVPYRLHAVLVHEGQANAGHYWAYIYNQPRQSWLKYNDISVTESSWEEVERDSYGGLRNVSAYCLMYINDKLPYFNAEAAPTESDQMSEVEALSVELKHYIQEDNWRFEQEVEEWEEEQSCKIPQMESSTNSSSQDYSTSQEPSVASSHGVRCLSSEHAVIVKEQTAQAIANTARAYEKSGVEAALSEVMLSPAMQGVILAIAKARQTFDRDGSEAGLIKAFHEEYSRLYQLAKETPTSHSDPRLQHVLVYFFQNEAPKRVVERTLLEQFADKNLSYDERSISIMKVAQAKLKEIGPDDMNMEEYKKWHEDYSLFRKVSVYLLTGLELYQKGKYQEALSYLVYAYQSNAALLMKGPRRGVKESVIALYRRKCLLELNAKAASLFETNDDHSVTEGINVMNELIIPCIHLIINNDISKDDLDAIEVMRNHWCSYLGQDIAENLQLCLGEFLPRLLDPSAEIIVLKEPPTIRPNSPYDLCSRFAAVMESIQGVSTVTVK
Summary of the method: as §1

Measured: log2 ratio of Biotin-Ahx-Ub-VS probe labelling

USP24, sequence (Q9UPU5 whole entry): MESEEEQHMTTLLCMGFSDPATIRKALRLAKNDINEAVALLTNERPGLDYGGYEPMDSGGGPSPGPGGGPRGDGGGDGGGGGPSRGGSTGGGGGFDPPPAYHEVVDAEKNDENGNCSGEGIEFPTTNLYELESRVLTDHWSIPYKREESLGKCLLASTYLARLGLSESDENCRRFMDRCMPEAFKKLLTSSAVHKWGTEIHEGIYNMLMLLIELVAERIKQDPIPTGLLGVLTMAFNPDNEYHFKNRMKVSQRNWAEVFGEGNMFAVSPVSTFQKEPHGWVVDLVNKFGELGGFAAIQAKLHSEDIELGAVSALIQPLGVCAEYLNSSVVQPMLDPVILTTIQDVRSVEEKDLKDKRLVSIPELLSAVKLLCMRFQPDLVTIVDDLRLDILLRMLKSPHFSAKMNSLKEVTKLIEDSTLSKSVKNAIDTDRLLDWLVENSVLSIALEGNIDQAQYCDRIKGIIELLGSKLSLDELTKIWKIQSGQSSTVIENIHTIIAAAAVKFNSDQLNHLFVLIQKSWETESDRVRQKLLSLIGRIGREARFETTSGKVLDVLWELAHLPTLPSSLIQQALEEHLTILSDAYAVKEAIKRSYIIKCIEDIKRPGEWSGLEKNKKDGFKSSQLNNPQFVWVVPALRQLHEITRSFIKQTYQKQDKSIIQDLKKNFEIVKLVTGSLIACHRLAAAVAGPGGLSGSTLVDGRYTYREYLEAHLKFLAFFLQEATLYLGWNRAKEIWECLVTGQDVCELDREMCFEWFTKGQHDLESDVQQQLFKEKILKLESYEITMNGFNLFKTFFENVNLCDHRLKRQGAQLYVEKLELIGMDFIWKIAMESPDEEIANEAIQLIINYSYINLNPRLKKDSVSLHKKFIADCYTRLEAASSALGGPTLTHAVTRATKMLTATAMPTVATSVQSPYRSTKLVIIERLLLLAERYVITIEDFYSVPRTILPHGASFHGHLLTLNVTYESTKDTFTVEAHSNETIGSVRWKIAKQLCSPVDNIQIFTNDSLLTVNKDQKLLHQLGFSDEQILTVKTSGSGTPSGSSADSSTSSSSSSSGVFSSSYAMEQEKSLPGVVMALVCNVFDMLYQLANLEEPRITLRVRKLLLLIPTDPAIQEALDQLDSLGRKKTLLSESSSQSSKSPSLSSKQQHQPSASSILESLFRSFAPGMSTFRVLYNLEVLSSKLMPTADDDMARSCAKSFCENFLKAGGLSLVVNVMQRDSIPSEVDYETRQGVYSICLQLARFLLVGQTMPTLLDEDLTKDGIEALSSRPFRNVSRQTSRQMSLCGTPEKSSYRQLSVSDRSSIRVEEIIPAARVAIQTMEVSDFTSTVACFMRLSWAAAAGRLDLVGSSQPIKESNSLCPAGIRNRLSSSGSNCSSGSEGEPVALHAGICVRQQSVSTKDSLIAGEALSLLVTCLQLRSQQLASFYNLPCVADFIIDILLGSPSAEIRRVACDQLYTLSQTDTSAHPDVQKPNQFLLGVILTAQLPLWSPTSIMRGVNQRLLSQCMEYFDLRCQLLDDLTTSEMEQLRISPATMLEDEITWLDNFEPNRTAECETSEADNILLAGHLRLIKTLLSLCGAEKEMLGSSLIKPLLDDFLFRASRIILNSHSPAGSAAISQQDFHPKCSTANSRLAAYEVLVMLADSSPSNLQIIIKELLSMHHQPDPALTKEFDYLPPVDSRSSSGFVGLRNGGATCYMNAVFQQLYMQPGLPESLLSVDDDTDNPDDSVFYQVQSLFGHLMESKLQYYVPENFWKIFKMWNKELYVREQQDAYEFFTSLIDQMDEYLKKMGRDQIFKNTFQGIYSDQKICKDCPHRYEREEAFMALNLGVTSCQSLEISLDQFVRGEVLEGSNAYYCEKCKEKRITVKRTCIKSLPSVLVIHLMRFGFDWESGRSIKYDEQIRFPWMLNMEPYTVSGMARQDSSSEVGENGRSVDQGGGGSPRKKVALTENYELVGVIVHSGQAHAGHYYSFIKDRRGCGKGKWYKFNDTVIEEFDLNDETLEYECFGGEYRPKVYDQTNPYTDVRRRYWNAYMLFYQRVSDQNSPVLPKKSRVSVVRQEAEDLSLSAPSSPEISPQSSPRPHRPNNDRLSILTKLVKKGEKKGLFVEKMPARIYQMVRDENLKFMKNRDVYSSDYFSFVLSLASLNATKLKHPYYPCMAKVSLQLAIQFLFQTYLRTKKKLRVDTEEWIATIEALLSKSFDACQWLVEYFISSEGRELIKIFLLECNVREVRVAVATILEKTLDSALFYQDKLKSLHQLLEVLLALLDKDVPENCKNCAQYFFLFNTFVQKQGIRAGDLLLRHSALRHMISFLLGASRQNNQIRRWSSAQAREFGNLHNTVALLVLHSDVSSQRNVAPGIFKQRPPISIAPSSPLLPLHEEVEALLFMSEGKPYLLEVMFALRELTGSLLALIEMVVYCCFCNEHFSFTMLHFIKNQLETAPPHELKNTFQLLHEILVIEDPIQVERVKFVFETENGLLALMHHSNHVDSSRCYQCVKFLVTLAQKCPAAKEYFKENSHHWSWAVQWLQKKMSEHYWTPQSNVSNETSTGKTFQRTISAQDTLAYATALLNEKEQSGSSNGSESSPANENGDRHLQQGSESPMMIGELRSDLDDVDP

COc1ccc(C2CCCN2C(=O)CCl)c(OC)c1 (centres undefined)
inactive: USP19 -0.593 | USP24 -0.807 | USP25 -0.175 | USP28 -0.41
